# Biological target: NADPH oxidase 5 (Homo sapiens) (UniProt Q96PH1)
# Assay: compounds shifting NOX5 Amplex Red fluorescence – cell-based, HEK293-NOX5, NOX inhibitor project, primary screen (AID 1161)
# Conditions: HEK293-NOX5, ionomycin, 45 min, higher = more signal
# Chain of NADPH oxidase 5 (Homo sapiens) (Q96PH1 whole entry, looked up): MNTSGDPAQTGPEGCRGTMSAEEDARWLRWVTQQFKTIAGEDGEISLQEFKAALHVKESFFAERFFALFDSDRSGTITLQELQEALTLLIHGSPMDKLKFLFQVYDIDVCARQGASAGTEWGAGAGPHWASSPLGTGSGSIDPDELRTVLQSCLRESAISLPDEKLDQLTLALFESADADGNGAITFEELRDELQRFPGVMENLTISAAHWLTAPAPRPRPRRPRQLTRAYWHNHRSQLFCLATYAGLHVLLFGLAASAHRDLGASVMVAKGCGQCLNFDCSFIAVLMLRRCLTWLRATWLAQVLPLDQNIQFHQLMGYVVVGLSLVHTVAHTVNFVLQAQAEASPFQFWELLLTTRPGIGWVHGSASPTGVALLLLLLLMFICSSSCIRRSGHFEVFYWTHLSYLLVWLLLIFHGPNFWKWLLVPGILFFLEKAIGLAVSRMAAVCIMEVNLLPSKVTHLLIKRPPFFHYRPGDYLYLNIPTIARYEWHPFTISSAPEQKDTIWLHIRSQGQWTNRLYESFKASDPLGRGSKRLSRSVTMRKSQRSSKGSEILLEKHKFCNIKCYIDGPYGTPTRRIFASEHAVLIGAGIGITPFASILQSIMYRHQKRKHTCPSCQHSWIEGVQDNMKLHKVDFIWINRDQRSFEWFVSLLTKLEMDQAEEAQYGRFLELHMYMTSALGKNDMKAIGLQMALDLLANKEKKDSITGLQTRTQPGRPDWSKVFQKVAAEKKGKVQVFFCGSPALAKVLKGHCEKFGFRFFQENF
row,Compound,z-score
1,CCOC(=O)C1=CC[C@@H](c2ccc(OC)cc2)N(S(=O)(=O)c2ccc(C)cc2)[C@H]1c1ccc(C)cc1,0.0417
2,CCOC(=O)C[C@H]1[C@H](OC(=O)Cc2ccc3c(c2)OCO3)[C@@H](NC(=O)c2ccc3ccccc3n2)c2cc(OCCCO)ccc2N1C(=O)Cc1ccc(OC)cc1,0.159
3,CC(C)(C)N1CC=CC23O[C@@H]4C=CCOC(=O)[C@@H]4[C@H]2C(=O)N(CCO)[C@@H]3C1=O (stereo not given in full),1.59
4,CCOC(=O)C1=CC[C@@H](c2ccc(OC)cc2)N(S(=O)(=O)c2ccc(C)cc2)[C@H]1CC,0.209
5,COc1ccc(NN2C(C(O)c3ccc(I)cc3)C=CC3C(=O)N(C4CCCCC4)C(=O)C32)cc1 (stereo not given),-1.16
6,C=CCOC(=O)[C@H]1[C@@H]2C(=O)O[C@@H](c3ccccc3)[C@@H](c3ccccc3)N2[C@@H](c2ccc(OCCOC(=O)[C@@H]3C[C@@H]4C(=O)N[C@@H](CCCC[N+](C)(C)C)C(=O)N4[C@@H]3c3ccc(O)cc3)cc2)[C@]12C(=O)Nc1ccc(I)cc12,0.61
7,Cc1ccc(S[C@]2(C(=O)NCc3ccccc3)CC(=O)N(Cc3ccccc3C(F)(F)F)[C@@H]2c2ccc(CO)cc2)cc1,-0.3
8,CC(C)=CCCC(C)=CC(O)C1C=CC2C(=O)NC(=O)C2N1Nc1ccccn1 (stereo not given),-0.467
9,O=C1O[C@H](c2ccccc2)[C@H](c2ccccc2)N2[C@H]1[C@@H](C(=O)O)[C@]1(C(=O)Nc3ccc(C#CCCO)cc31)[C@H]2c1ccc(OCCO)cc1,0.51
10,C=CCN1C(=O)[C@@]2(O[C@@H](CCn3cc([C@H](O)c4ccccc4)nn3)[C@H]([Si](C)(C)c3ccc(OC)cc3)[C@H]2C)c2cc(N3C(=O)c4cccc5cccc3c45)ccc21,2.52
11,NC(=O)NCC#Cc1ccc2c(c1)[C@]1(C(=O)N2)[C@H](c2ccc(OCCO)cc2)N2[C@H](c3ccccc3)[C@H](c3ccccc3)OC(=O)[C@H]2[C@@H]1C(=O)O,-0.441
12,CO[C@H]1O[C@H](CO)[C@@H](OC(=O)Nc2ccc3c(c2)OCO3)[C@H](OC(=O)Nc2ccccc2-c2ccccc2)[C@H]1OC(=O)Nc1ccccc1-c1ccccc1,-0.848
13,CC1CC/C=C\[C@H]2OC34C=CCN(c5ccc6ccccc6c5)C(=O)[C@H]3N(C(C)CO)C(=O)[C@@H]4C2C(=O)O1 (stereo not given in full),1.58
14,COC(=O)[C@@]1(Cc2ccc(OC)cc2)[C@H]2c3cc(C(=O)N4CCCC4)n(Cc4ccc(C(F)(F)F)nc4)c3C[C@H]2CN1C(=O)c1ccccc1,0.63
15,Cc1ccc(C(C)CC(O)C2C=CC3C(=O)N(C)C(=O)C3N2Nc2ccccc2)o1 (stereo not given),-3.53
16,C=CC[C@@]1(C(=O)N(C)C)N=C(c2ccc(OCCCO)cc2)O[C@@H]1c1ccccc1CN=[N+]=[N-],-1.42
17,COC(=O)[C@@]1(Cc2ccccc2)[C@H]2c3cc(C(=O)N4CCCC4)n(Cc4ccc(OC)c(OC)c4)c3C[C@H]2CN1C(=O)c1ccccc1,-3.31
18,N#Cc1ccc(NN2C(C(O)C3CC=CCC3)C=CC3C(=O)N(c4ccccc4)C(=O)C32)cc1 (stereo not given),-2.39

row,Compound,z-score
1,C=C(C)[C@@H]1CC=C(C(O)C2C=CC3C(=O)N(c4ccccc4)C(=O)C3N2Nc2ccc([N+](=O)[O-])cc2)CC1 (stereo not given in full),-2.96
2,COc1ccc([Si](C)(C)[C@H]2[C@H](CCO)O[C@@]3(C(=O)N(Cc4cccc(N(C=O)c5ccccc5)c4)c4ccccc43)[C@@H]2C)cc1,0.00518
3,CCCCC(O)C1C=CC2C(=O)N(c3ccccc3)C(=O)C2N1Nc1ccc([N+](=O)[O-])cc1 (stereo not given),-0.302
4,COc1ccc([Si](C)(C)[C@@H]2[C@@H](CC(=O)N3CCC[C@H]3CO)O[C@]3(C(=O)N(Cc4ccc(N5CCOC5=O)cc4)c4ccccc43)[C@H]2C)cc1,3.85
5,CC(C)NC(=O)[C@@H]1c2ccccc2C(=O)N(Cc2ccccc2C(F)(F)F)[C@H]1c1ccc(CO)cc1,-1.97
6,CCCCCC1=C2CNC(Cc3ccccc3)(C(=O)OC)C=C2C(C)C1=O (stereo not given),-3
7,CN(C)c1ccc(C(O)C2C=CC3C(=O)N(Cc4ccccc4)C(=O)C3N2n2cnnc2)cc1 (stereo not given),0.36
8,O=C(NCC(O)CO)[C@@]1(CCS(=O)(=O)c2ccccc2)N=C(c2ccc(OCCCO)cc2)O[C@H]1c1ccccc1 (stereo not given in full),1.33
9,COCCCNC(=O)[C@@H]1c2ccccc2C(=O)N(Cc2ccc(OC(F)(F)F)cc2)[C@H]1c1ccc(CO)cc1,1.91
10,Cc1ccc(F)cc1S(=O)(=O)N[C@H]1CCN(Cc2ccc(OC(C)C)cc2)C1,-2.37
11,CC1CC/C=C\[C@H]2OC34C=CCN(c5ccc(Cl)cc5)C(=O)[C@H]3N(CCCCCCO)C(=O)[C@]4(C)C2C(=O)O1 (stereo not given in full),1.98
12,O=C1C2C=CC(C(O)c3c(F)cccc3Cl)N(Nc3ccc([N+](=O)[O-])cc3)C2C(=O)N1c1ccccc1 (stereo not given),-1.9
13,[N-]=[N+]=Nc1ccccc1[C@@H]1OC(c2ccc(OCCCO)cc2)=N[C@]1(CCS(=O)(=O)c1ccccc1)C(=O)NCC(O)CO (stereo not given in full),-1.16
14,C=CC[C@@]1(C(=O)OC)N=C(c2ccc(OCCCO)cc2)O[C@@H]1c1ccccc1N=[N+]=[N-],-0.0237
15,COC(=O)[C@@]1(Cc2ccc(OC)cc2)[C@H]2c3cc(C(=O)N4CCCC4)n(CCn4cc([N+](=O)[O-])nc4C)c3C[C@H]2CN1C(=O)c1ccccc1,-2.54
16,CN1C(=O)C2C(C3CC3)C=C3CN(Cc4cccc(Cl)c4)[C@@H]([C@@H](O)Cc4ccccc4)C3C2C1=O (stereo not given in full),0.168
17,COc1ccccc1CN1C(=O)c2ccccc2[C@](Cc2ccccc2I)(C(=O)NCC(C)C)[C@@H]1c1ccc(CO)cc1,-0.234

# Reference: PubChem BioAssay
